Common to all, as to format: functional
Experiment [1] has as its target Solute carrier family 2, facilitated glucose transporter member 1 (Homo sapiens) (UniProt P11166). Kind of experiment: ST_JUDE_LEISH: Cytotoxicity at 2uM final concentration against transgenic Leishmania Mexicana promastigotes LmGLUT1 that are glucose transport deficient and complemented with the human glucose transporter GLUT1. Activity is measured by DNA content using SYBR green in vitro.

The target of experiment [2] is Hexose transporter 1 (Plasmodium falciparum) (UniProt O97467). Put plainly: ST_JUDE_LEISH: Cytotoxicity at 2uM final concentration against transgenic Leishmania Mexicana promastigotes LmPfHT that are glucose transport deficient and complemented with the Plasmodium falciparum hexose transporter. Activity is measured by DNA content using SYBR green in vitro.
Experiment [3] concerns the target Glucose transporter (Leishmania mexicana) (UniProt O61059). Put plainly: ST_JUDE_LEISH: Cytotoxicity at 2uM final concentration against transgenic Leishmania Mexicana promastigotes LmGT2 that are glucose transport deficient and complemented with the L. Mexicana glucose transporter 2. Activity is measured by DNA content using SYBR green in vitro.

Solute carrier family 2, facilitated glucose transporter member 1 (Homo sapiens), sequence (P11166 whole entry): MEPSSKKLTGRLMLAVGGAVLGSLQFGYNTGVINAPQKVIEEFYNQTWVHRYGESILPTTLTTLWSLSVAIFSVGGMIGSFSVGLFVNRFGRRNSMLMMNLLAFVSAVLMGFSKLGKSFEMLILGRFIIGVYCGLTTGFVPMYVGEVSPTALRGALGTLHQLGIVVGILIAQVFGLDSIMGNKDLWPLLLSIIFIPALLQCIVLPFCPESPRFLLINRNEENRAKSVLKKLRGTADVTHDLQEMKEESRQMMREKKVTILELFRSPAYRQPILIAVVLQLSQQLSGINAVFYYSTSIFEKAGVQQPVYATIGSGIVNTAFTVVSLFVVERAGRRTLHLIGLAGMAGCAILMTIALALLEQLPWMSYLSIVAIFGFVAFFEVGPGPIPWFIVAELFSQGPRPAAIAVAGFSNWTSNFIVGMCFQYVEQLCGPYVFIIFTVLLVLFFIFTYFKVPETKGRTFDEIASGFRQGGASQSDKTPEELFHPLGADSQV

With `Cc1cccc2nc(-c3cccc(-c4ccc(NC(=O)Nc5ccsc5)cc4)c3)[nH]c12`, the inhibition (in general, the change of the read-out against control, counted positive when it falls) in experiment [1] stood at 5%; in experiment [2], 4.66%; in experiment [3], 2.53%.
The corresponding values for `Cc1ccc(C)c2c1[nH]c1ccc(C3=NCCN3)cc12` are 0.89%, 1.39% and 1.4%.
On to `CCNc1cc(C(=O)N[C@@H](Cc2ccccc2)[C@H](O)CNC(C)(C)CCCC(C)C)cc(N2CCCC2=O)c1`, for which the results for the inhibition in experiment [1], in experiment [2] and in experiment [3] were 2.43%, 1.71% and 3.47%, respectively.
The corresponding values for `CCOc1ccc(Br)cc1/C=C/C(=O)Nc1ccc2c(c1)CN(C)CCC2` are 4.12%, 5.18% and 4.34%.
The like results for `O=C1c2ccccc2-n2c1nc1ccccc1c2=O` were, in that order, -2.52%, -2.55% and -3.28%.
The corresponding values for `Cc1ccc2c(c1)c(C1CCN(C(=O)c3ccc([N+](=O)[O-])o3)CC1)cn2C` are 8.36%, 9.14% and 4.16%.
Turning to `COc1cc2nc(NCCC(C)C)n3nc(-c4ccccc4)nc3c2cc1OC`, the inhibition in experiment [1] is -1.19%; in experiment [2] it was -0.07%; in experiment [3] it was -1.51%.
For `CCc1cn2c3c(cc(C(=O)N[C@@H](Cc4cc(F)cc(F)c4)[C@H](O)CNC4CCOCC4)cc13)N(C)S(=O)(=O)CC2`, the inhibition in experiment [1] was 0.86%; in experiment [2] it was -1.91%; in experiment [3], -0.48%.
The like results for `CC(C)Cn1c(Sc2ccc(C#N)c([N+](=O)[O-])c2)nnc1-c1cccs1` were, in that order, 1.53%, 3.14% and 0.24%.
The like results for `CCC(C)NS(=O)(=O)c1ccc2nc(Nc3ccc(C)c(Cl)c3)n(C3CCCCC3)c2c1` (stereo not drawn) were, in that order, 5.56%, 5.72% and 4.46%.
The corresponding values for `Cc1cc(C)cc(OCC(O)CN(Cc2cc(Cl)cc(Cl)c2)C(=O)Nc2ccc([N+](=O)[O-])cc2)c1` (stereo not drawn) are 4.12%, 3.99% and 5.26%.
As for `CN(C)CCNc1nccc(N2CCc3ncnc(Nc4ccc(OCc5cccc(F)c5)c(Cl)c4)c3C2)n1`, the inhibition in experiment [1] amounted to 20%; in experiment [2] it was 28.4%; in experiment [3] it was 3.49%.
The like results for `CC(C)CCN(Cc1cncn1Cc1cccc(Cl)c1)C(=O)c1cncc(-c2ccccc2)c1` were, in that order, 5.13%, 6% and 5.78%.
With `O=C(CC1CCCC1)Nc1ccc2c(c1)CCC2`, the inhibition came out at 2.83% in experiment [1], 3.17% in experiment [2] and 1.69% in experiment [3].
The corresponding values for `Cc1ccc(NC(=O)c2ccc3ncccc3c2)cc1OC1CCN(Cc2ccsc2)CC1` are 3.79%, 3.4% and 2.95%.
The corresponding values for `COc1ccc(N2CCN(CCCCNC(=O)c3ccc(NC(=O)c4ccc(OC(F)(F)F)cc4)cc3)CC2)c(OC)c1` are 5.81%, 5.69% and 6.29%.
The like results for `CS(=O)(=O)c1ccc(-c2nc(NCC3CCCCC3)cc(C(F)(F)F)n2)cc1` were, in that order, -0.02%, 1.77% and 0.16%.
As to `CCCCN(CCCC)/C(=N/C(=N)NCc1ccc(Cl)c(Cl)c1)NCCCCCCN/C(=N\C(=N)NCc1ccc(Cl)c(Cl)c1)N(CCCC)CCCC`, the results for the inhibition in experiment [1], in experiment [2] and in experiment [3] were -0.73%, -0.52% and -0.96%, respectively.
Take `CN(C)S(=O)(=O)c1ccc(N2C(=O)C3C(C2=O)C2(c4ccccc4)C(=O)C3(c3ccccc3)C(c3ccccc3)=C2c2ccccc2)cc1` (stereo not drawn): the results for the inhibition in experiment [1], in experiment [2] and in experiment [3] were -0.75%, -2.18% and -2.57%, respectively.
The corresponding values for `COc1ccccc1C1CCN(C2CCC(NC(=O)c3ccc4[nH]c(-c5ccc(C)cc5)nc4c3)CC2)CC1` (stereo not drawn) are 1.55%, 3.38% and 2.37%.
On to `Cn1c(=N)n(CC(=O)OCc2ccc(OCc3ccccc3)cc2)c2ccccc21`, for which the inhibition in experiment [1] came out at 2.99%; in experiment [2], 2.29%; in experiment [3], 1.49%.
`CCn1cc(-c2cc(C(=O)Nc3ccc(OC)cc3C)c3ccccc3n2)c(C)n1`: the inhibition came out at 7.19% in experiment [1], 4.56% in experiment [2] and 3.97% in experiment [3].
The corresponding values for `CC(C)N1CCC(NCc2ccc(-c3ccc(Cl)cc3)cc2)CC1` are 11.6%, 13.6% and 10.2%.
The like results for `COc1ccc(-c2ccc(NC(=O)c3ccc(C#N)cc3)cc2)cc1CNC(C)C` were, in that order, 4.24%, 3.24% and 2.38%.
The like results for `Cc1cccc2nc(-c3cccc(-c4ccc(NC(=O)Cc5ccc[n+]([O-])c5)cc4)c3)[nH]c12` were, in that order, 0.18%, 1.16% and 0.56%.
On to `Cc1ccccc1C1CCN(c2ncc(C(=O)NC3CC3)cc2Cl)CC1`, for which the inhibition in experiment [1] was -1.43%; in experiment [2] it was 5.9%; in experiment [3], 2.12%.
The corresponding values for `Cc1nc(C)c(-c2ccc(C(F)(F)F)cc2)c(O)c1Br` are 2.72%, 1.79% and 0.77%.
On to `Cc1cccc(NC(=O)Nc2cccc(-c3ccc(-c4nc5cc(C(F)(F)F)ccc5[nH]4)cc3)c2)c1`, for which the inhibition in experiment [1] was determined as 5.86%; in experiment [2] it was 2.01%; in experiment [3], 1.66%.
The corresponding values for `CCNc1cc(C(=O)N[C@@H](Cc2ccccc2)[C@H](O)CNC2CCC(C)(C)C2)cc(N2CCCCS2(=O)=O)c1` (stereo partly drawn) are 2.05%, 2.29% and 2.37%.
As to `C[C@@H](Oc1cc(-n2cnc3ccc(NC(=O)CCN4CCCCC4)cc32)sc1C(N)=O)c1ccccc1Cl`, the inhibition in experiment [1] is 8.99%; in experiment [2], 5.72%; in experiment [3], -0.04%.
The like results for `Cc1ccc(NC(=O)c2cccc(CN3CCCN(Cc4cccc(O)c4)CC3)c2)cc1C` were, in that order, 4.69%, 3.38% and 4.38%.
As for `Nc1nc(N)c2c(Cl)c(N(Cc3ccccc3)Cc3ccccc3)ccc2n1`, the inhibition came out at 23.6% in experiment [1], 23.5% in experiment [2] and 7.75% in experiment [3].
The like results for `COCn1ncc2cc(-c3cccc(NC(=O)c4csc(NC(C)=O)n4)c3)ccc21` were, in that order, 3.31%, 1.44% and 2.05%.
For `CS(=O)(=O)c1ccc2[nH]c(-c3cc(-c4cccc(F)c4)cnc3N)nc2c1`, the values for the inhibition in experiment [1], in experiment [2] and in experiment [3] were 5.71%, 3.53% and 3.04%, respectively.
The corresponding values for `Cc1ccc(C2=NNC3(S2)C(=O)Nc2ccc(C)cc23)cc1` (stereo not drawn) are -2.4%, 2.71% and 3.44%.
The corresponding values for `Nc1ccc(-c2ccc(NC(=O)Nc3ccccc3)cc2)cn1` are 2.95%, 2.5% and 3.08%.

The record behind these values is ChEMBL document CHEMBL3433997, “St. Jude Leishmania screening dataset” (2016).
